The source of these data is PubChem BioAssay (NCATS).

Several values for one entry are separate records, joined by “and”; a condition that tells them apart may be missing. Equal entries are not always repeated. Records with an inconclusive call do not appear. Unmarked numbers belong to inactive results. Activity calls are given as the source filed them. The call rests on the fitted dose curve; in most records, active means well fitted inhibition curve with a large enough effect; inconclusive means small, poorly fitted or top-dose-only effect; inactive means flat fitted curve, though single readings scatter.

One experiment has as its system ICS. The experiment in a line: qHTS profiling for inhibitors of Plasmodium falciparum proliferation (AID 504749). Further: potency means the concentration at half of the fitted maximal effect. To be noted: P. falciparum in erythrocytes, SYBR Green DNA, 72 h; series mostly up to 28.7 µM. The method, boiled down:
(§1)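 In a 72 h erythrocytic culture (37 C, humidified, 5% CO2) at 2.5% hematocrit and 0.3% starting parasitemia, compounds were tested; SYBR Green I in detergent lysis buffer stained parasite DNA overnight.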

A further experiment relates to JCK. Described as above. The conditions noted are these: P. falciparum in erythrocytes, SYBR Green DNA, 72 h; series mostly up to 28.7 µM. The essentials:
as §1

For the next experiment, the system named is N140. The description is as above. The conditions noted are these: P. falciparum in erythrocytes, SYBR Green DNA, 72 h; series mostly up to 28.7 µM. The essentials: as §1
A further experiment deals with P94_40. Described as above. To be noted: P. falciparum in erythrocytes, SYBR Green DNA, 72 h; series mostly up to 28.7 µM. The method, boiled down:
as §1

In another experiment the test system is PAD. Described as above. To be noted: P. falciparum in erythrocytes, SYBR Green DNA, 72 h; series mostly up to 28.7 µM. The method, boiled down:
as §1

A further experiment deals with PC15. The experiment is described as above. The conditions noted are these: P. falciparum in erythrocytes, SYBR Green DNA, 72 h; series mostly up to 28.7 µM. The method, boiled down:
as §1

The next experiment deals with PC49. The experiment is described as above. The conditions noted are these: P. falciparum in erythrocytes, SYBR Green DNA, 72 h; series mostly up to 28.7 µM. The method, boiled down: as §1
The next experiment deals with SC27B. The description is as above. To be noted: P. falciparum in erythrocytes, SYBR Green DNA, 72 h; series mostly up to 28.7 µM. The essentials: as §1
The next experiment relates to TAB109. The description is as above. The conditions noted are these: P. falciparum in erythrocytes, SYBR Green DNA, 72 h; series mostly up to 28.7 µM. The essentials: as §1
A further experiment has as its system TAB113. The experiment is described as above. To be noted: P. falciparum in erythrocytes, SYBR Green DNA, 72 h; series mostly up to 28.7 µM. The method, boiled down:
as §1

The test system of a further experiment is TAB165. The description is as above. To be noted: P. falciparum in erythrocytes, SYBR Green DNA, 72 h; series mostly up to 28.7 µM. The method, boiled down: as §1
The test system of another experiment is W2. The experiment is described as above. The conditions noted are these: P. falciparum in erythrocytes, SYBR Green DNA, 72 h; series mostly up to 28.7 µM. The essentials:
as §1

Experiment [1] relates to CRL-7250. Kind of experiment: Cytotoxic Profiling of Annotated Libraries Using Quantitative High-Throughput Screening (AID 1296008). On max response: on the % scale 0 is the no-effect control and ±100 the full control effect. The conditions noted are these: Five cell lines viability, CellTiter-Glo ATP luminescence, 48-72 h; max response: active compounds read low. The method, boiled down:
(§2)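 Cytotoxicity was measured as CellTiter-Glo ATP luminescence, read after 10 min at room temperature. Compound treatment of the cells lasted 48 or 72 hr at 37 degrees Celsius in a qHTS format.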
A general note: Cellular ATP, detected with luciferase, serves as a proxy for viable cell number.

A further experiment deals with HEK293. The experiment is described as above. To be noted: Five cell lines viability, CellTiter-Glo ATP luminescence, 48-72 h; max response: active compounds read low. The method, boiled down:
as §2

A further experiment concerns HaCat. The experiment is described as above. The conditions noted are these: Five cell lines viability, CellTiter-Glo ATP luminescence, 48-72 h; max response: active compounds read low. The essentials: as §2
The next experiment has as its system KB-3-1. Described as above. The conditions noted are these: Five cell lines viability, CellTiter-Glo ATP luminescence, 48-72 h; max response: active compounds read low. The essentials:
as §2

Another experiment deals with NIH3T3. The description is as above. To be noted: Five cell lines viability, CellTiter-Glo ATP luminescence, 48-72 h; max response: active compounds read low. The essentials:
as §2

The test system of another experiment is P93_24. Kind of experiment: qHTS profiling for inhibitors of Plasmodium falciparum proliferation (AID 504749). Further: potency means the concentration at half of the fitted maximal effect. The conditions noted are these: P. falciparum in erythrocytes, SYBR Green DNA, 72 h; series mostly up to 28.7 µM. The essentials:
as §1
On the technique in general: Quantitative high-throughput screening tests each substance at several concentrations.

The subject of another experiment is PC26. Described as above. The conditions noted are these: P. falciparum in erythrocytes, SYBR Green DNA, 72 h; series mostly up to 28.7 µM. The method, boiled down:
as §1

Experiment [2] concerns CRL-7250. Kind of experiment: qHTS assay to identify novel small-molecules to repurpose for Merkel cell carcinoma treatment (AID 1296009). To be noted: MCC and control cell lines, CellTiter-Glo viability, 72 h; series mostly up to 44.8 µM. The method, boiled down: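 Cell viability measured by CellTiter-Glo following 72 hr compound treatment at 37 degree celsius, with NPC and MIPE libraries tested in 8- and 11-point concentration series.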
Further: nearly all actives have a fitted effect of over 60% in size.

As to `Cc1ccc(-c2nc3ccc(C)cn3c2CC(=O)N(C)C)cc1`, the Potency entry in the experiment on ICS, in the experiment with JCK, with N140, in the experiment with P94_40, with PAD and in the experiment with PC15 was “inactive” each time. Also, the Potency entry in the experiment with PC49, with SC27B, with TAB109, in the experiment on TAB113, in the experiment with TAB165 and in the experiment on W2 was “inactive” in each case. For the same compound, the max response with CRL-7250 [1] was 3.97%; with HEK293, -21.2%; with HaCat, -0.388%; in the experiment with KB-3-1, 2.97%; in the experiment with NIH3T3, -7.47%.

On to `Clc1cccc(N2CCNCC2)c1`, for which the Potency entry in the experiment on ICS, in the experiment with JCK, with N140, in the experiment on P93_24, with P94_40 and in the experiment on PAD was “inactive” throughout. Also, the Potency entry in the experiment with PC15, with PC26, in the experiment on PC49, with SC27B, in the experiment with TAB113 and in the experiment on TAB165 was “inactive” throughout. For the same compound, the Potency with W2 was 7.57 µM (active). For the same compound, the results for the max response in the experiment with CRL-7250 [1], with HEK293 and in the experiment with KB-3-1 were 1.11%, 1.3% and 5.71%, respectively. In addition, the compound was called inactive in the experiment with HaCat and in the experiment on NIH3T3.

Regarding `O=P1(NCCCl)OCCCN1CCCl` (configuration not stated), the Potency result in the experiment with ICS, in the experiment with N140, in the experiment on P93_24, in the experiment on P94_40, with PAD and in the experiment on PC15 was “inactive” in each case. In addition, the Potency entry in the experiment on PC26, with PC49, in the experiment with SC27B, in the experiment on TAB109, in the experiment on TAB113 and in the experiment on TAB165 was “inactive” in each case. Further, the max response in the experiment on CRL-7250 [1] was -12.2%; with HEK293, 3.55%; with KB-3-1 it was 0.482% and 4.18%; in the experiment with NIH3T3 it was -11.2% and -20.7%. Also, the call with HaCat was inactive.

Take `N#CC(C#N)=Cc1ccc(O)c(O)c1`: the Potency result with ICS, in the experiment with JCK, in the experiment on N140, with P93_24, in the experiment with P94_40 and in the experiment with PAD was “inactive” in each case. For the same compound, the Potency entry in the experiment with PC15, in the experiment on PC26, with PC49, with SC27B and with TAB165 was “inactive” throughout. For the same compound, the max response is -16.4% with CRL-7250 [1], -18.8% in the experiment with HEK293, 1.48% in the experiment on KB-3-1 and -19.5% with NIH3T3. In the experiment with HaCat, the call was inactive.

As for `C[C@]12CCC(=O)C(O)=C1CC[C@@H]1[C@@H]2CC[C@]2(C)C(=O)CC[C@@H]12`, the max response with CRL-7250 [1] was -13.2%; in the experiment with HaCat, -15.5%; in the experiment on KB-3-1, -15.7%; in the experiment on NIH3T3, -5.78%.

As for `CC(=O)[C@H]1CC[C@H]2[C@@H]3CC[C@H]4C[C@](C)(O)CC[C@]4(C)[C@H]3CC[C@]12C`, the Potency result in the experiment with ICS, with JCK, with N140, in the experiment with P93_24, in the experiment on P94_40 and with PAD was “inactive” throughout. Further, the Potency result in the experiment on PC15, in the experiment on PC26, in the experiment with PC49, with SC27B, in the experiment with TAB109 and in the experiment with TAB113 was “inactive” each time. Besides, the Potency entry in the experiment with TAB165 was “inactive”. Moreover, the compound was classed as inactive in the experiment with CRL-7250 [1], with HaCat, in the experiment with NIH3T3 and in the experiment with CRL-7250 [2]. The max response in the experiment with KB-3-1 is -8.61%.

Turning to `N[C@@H]1C[C@H]1c1ccccc1`, the max response in the experiment with CRL-7250 [1] is -2.94%; with KB-3-1 it was -0.335%; in the experiment with NIH3T3, 3.17%. In addition, in the experiment on HaCat, the result was inactive.

For the compound `CCCN1CCC[C@@H]2Cc3[nH]ncc3C[C@H]21`, the Potency result with PC26 and with W2 was “inactive” each time. Further, the max response in the experiment with CRL-7250 [1] is 4.64%; in the experiment on HEK293 it was -0.855%; in the experiment on KB-3-1, -4.95%. Further, the outcome with NIH3T3 was inactive.

Regarding `CN(C)CCN(C)CCc1ccc(Cl)c(Cl)c1`, the compound was classed as inactive in the experiment on CRL-7250 [1] and with CRL-7250 [2]. Further, the max response was -22.4% in the experiment on HaCat, 0.794% with KB-3-1 and -6.27% with NIH3T3.

Take `N[C@@H](Cc1ccc(Oc2cc(I)c(O)c(I)c2)c(I)c1)C(=O)O`: the max response with CRL-7250 [1] was -1.97%; in the experiment with KB-3-1, 6.84%; in the experiment on NIH3T3 it was -1.92%. Besides, the compound was classed as inactive in the experiment on HaCat.

On to `CCC(=O)C(CC(C)N(C)C)(c1ccccc1)c1ccccc1` (configuration not stated), for which the max response with CRL-7250 [1] was -4.65%; with KB-3-1, -25%; with NIH3T3 it was -1.89%. Further, the compound was called inactive with HaCat.

On to `CC1NCCOC1c1ccccc1` (configuration not stated), for which the Potency result in the experiment with ICS, in the experiment with JCK, in the experiment on N140, in the experiment on P93_24, in the experiment with P94_40 and with PAD was “inactive” in each case. Besides, the Potency entry with PC15, in the experiment with PC26, in the experiment with PC49, with SC27B, with TAB109 and in the experiment with TAB113 was “inactive” in each case. The Potency result with TAB165 was “inactive”. Moreover, the figures for the max response in the experiment with CRL-7250 [1], in the experiment on KB-3-1 and with NIH3T3 were 1.98%, -11.6% and 1.83%, respectively. In addition, the compound was called inactive in the experiment with HaCat.

On to `NCCc1cc(O)c(O)cc1O`, for which the Potency result with ICS, in the experiment with JCK, in the experiment with N140, with P93_24, in the experiment on P94_40 and in the experiment with PAD was “inactive” throughout. Besides, the Potency entry in the experiment on PC15, in the experiment on PC26, in the experiment on PC49, in the experiment on SC27B, with TAB113 and in the experiment on TAB165 was “inactive” each time. Also, the Potency entry in the experiment with W2 was “inactive”. The max response with CRL-7250 [1] was 3.51%; with KB-3-1, 9.04%. Also, the outcome in the experiment on HaCat and in the experiment with NIH3T3 was inactive.
